Bioassay records (PubChem)
Only some compounds are listed: those with a hit (about 17% of all), similar ones and a draw of the others.
DT40 TDP1 no CPT = qHTS for Inhibitors of human tyrosyl-DNA phosphodiesterase 1 (TDP1): qHTS in cells in absence of CPT | Potency, µM (highest dose often 46.2 µM), inactives show at the highest dose activity change, negative = growth inhibition, most hits filed as inhibitors | hit rate 15% among 420,000 | DT40 Tdp1-/- hTDP1 cells, no CPT, ATP luminescence, 48 h; further: on the % scale 0 is the no-effect control and ±100 the full control effect; nearly all actives have a fitted effect of over 55% in size
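Compound effects on proliferation are scored in DT40 Tdp1-/-;hTDP1 cells in the absence of CPT. ATP levels (CellTiter-Glo luminescence) are recorded after a ≥48 hr, 37 °C incubation.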
TGFb SMAD3 inh = blocks TGF-b signaling. HepG2 CAGA-GFP TGF-b/SMAD3 reporter, GFP fluorescence, 18 h; TGF-beta stimulated, 500 pg/mL final. Potency, µM (highest dose often 46.1 µM), for inactives: at the highest dose activity, negative = inhibition, usual class: inhibitors. hit rate 1.2% among 410,000. AID 588855; further: on the % scale 0 is the no-effect control and ±100 the full control effect; nearly all actives have a fitted effect of over 65% in size
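HEPG2 CAGA-GFP cells (1000/well, DMEM with 1% FBS) were pre-incubated 2 h at 37 degrees C, given compound by pin tool, then stimulated with TGF-beta at 500 pg/mL final for 18 h before per-cell GFP fluorescence imaging.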
HepG2 tox = HepG2 cytotoxicity, counter-screen for TGF-b inhibitors; HepG2 CAGA-GFP viability, ATP luminescence, 18 h; Potency, µM (top dose mostly 46.1 µM), without a hit: top-dose activity change, negative = cytotoxicity, most hits filed as cytotoxic; hit rate 0.76% among 410,000
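CellTiter-Glo luminescence gave cytotoxicity after 18 hours at 37 degrees C. The cells were HepG2 CAGA-GFP in 1% FBS DMEM, stimulated with 500 pg/mL TGF-beta after compound addition. %Activity was normalised to no-cell wells (complete cell-killing) and DMSO (no toxicity), and curves were fitted and classified.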
ATXN viability = cell viability loss in ATXN counter-screen | AID 651635 | hit rate 0.49% among 400,000 | S2 cells (HEK-293 line with an ATXN2-luciferase reporter) viability, CellTiter-Fluor protease fluorescence, 24 h | Potency, µM (highest dose often 56.7 µM), actives largely listed as cytotoxic; further: nearly all actives have a fitted effect of over 40% in size
ATXN2 expr inh = inhibitors of ATXN2 expression; AID 1745845; hit rate 0.72% among 360,000; Potency, µM (doses to about 57 µM), inactives show top-dose activity change, negative = inhibition, usual class: inhibitors; HEK-293 ATXN2-luciferase reporter, luminescence, 24 h; further: on the % scale 0 is the no-effect control and ±100 the full control effect; nearly all actives have a fitted effect of over 55% in size
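ATXN2-luciferase reporter cells (luciferase flanked by upstream and downstream ATXN2 gene portions) were treated 24 h at 37 °C with compounds at up to 57 uM. SteadyGlo luminescence gave expression; GF-AFC fluorescence gave viability.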
DT40 TDP1 CPT = growth inhibition of DT40 Tdp1-/-;hTDP1 cells with camptothecin (screen for TDP1 inhibitors). chicken DT40 Tdp1-/-;hTDP1 cells + 20 nM CPT, ATP luminescence, 48 h. Potency, µM (series often up to 46.2 µM), inactives show top-dose activity change, negative = growth inhibition, actives largely listed as inhibitors. hit rate 12% among 420,000; further: on the % scale 0 is the no-effect control and ±100 the full control effect; nearly all actives have a fitted effect of over 55% in size
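Chicken DT40 Tdp1-/- cells stably complemented with human TDP1 were seeded at 400 cells/well in medium containing 20 nM camptothecin, exposed to pin-transferred compounds, and grown at 37 °C for at least 48 hr. Viability was read as ATP luminescence.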
* marks the source's active call; other numbers are inactive results; i = inactive; ? = inconclusive; . = no result given. The call rests on the fitted dose curve; in most records, active means well fitted curve in the direction sought with a large enough effect; inconclusive means small, poorly fitted or top-dose-only effect, or another doubt; inactive means no such curve, though single readings can be large; an effect the other way counts as inactive or inconclusive. Potency means the concentration at half of the fitted maximal effect.

SMILES | DT40 TDP1 no CPT | TGFb SMAD3 inh | HepG2 tox | ATXN viability | ATXN2 expr inh | DT40 TDP1 CPT
CCc1ccccc1NC(=O)Cn1ccn(Cc2ccccc2)c(=O)c1=O | -8% | 7% | 0% | i | 5% | 2%
O=C1CC(=C(c2ccccc2)c2ccccc2)C(=O)N1CCCCN1CCN(c2ccccc2)CC1 | 9.2µM* | ? | -19% | i | -28% | 15µM*
CCc1oc(C(=O)O)cc1COC | 5% | 1% | -7% | i | 1% | -1%
CCOC(=O)[C@]12CCC=C1N(Cc1ccc3c(c1)OCO3)C(=O)[C@H](CC(=O)N1CCN(C(=O)c3ccco3)CC1)C2 | -13% | . | . | i | 16% | ?
COc1ccc(-c2noc(Cc3ccc(Cl)cc3)n2)cc1OC | ? | -21% | -29% | i | -16% | 10µM*
O=[N+]([O-])c1cccc(/C=N/n2c(C3CCCCC3)n[nH]c2=S)c1 | 16µM* | -24% | -24% | i | 10% | ?
COc1ccc(C(=O)Nc2ccnn2C2CCN(Cc3ccccn3)CC2)cc1 | 21% | -2% | -12% | i | 2% | -4%
O=C1/C(=C/c2ccc3c(c2)OCO3)Oc2cc(OCC(=O)N3CCC[C@H]3C(=O)O)ccc21 | -2% | -1% | 1% | i | 6% | 21µM*
CCN(CC)C(=O)C1CCN(c2ncnc3c2cnn3-c2ccc(C)cc2C)CC1 | 21µM* | 15% | 13% | i | -18% | ?
COc1ccc(N2CCN(C(=O)CSc3nc4nc(C)cc(C)n4n3)CC2)cc1 | -24% | 25% | 12% | i | -9% | ?
O=[N+]([O-])c1ccc(O)c(C=Nc2cccc3ccccc23)c1 | -15% | -1% | 5% | i | -1% | 16%
COc1ccc(NC(=O)c2c(C)oc3ccc(O)c(CN4CCC(C)CC4)c23)cc1Cl | ? | 13µM* | 10µM* | 14µM* | -19% | 9.2µM*
Clc1ccccc1C=NNc1ccccn1 | 7% | ? | -1% | i | 51% | -4%
N#CC1=C(Nc2ccccc2Cl)SC2(CCCC2)NC1=O | 18µM* | ? | -15% | i | -20% | 16µM*
COc1ccccc1N1CCN(C(CNC(=O)C(=O)NCc2cccnc2)c2cccnc2)CC1 (centres undefined) | ? | -22% | -5% | i | 0% | ?
COC(=O)c1cc2oc3ccccc3c2n1Cc1nc(-c2ccc(Cl)cc2)oc1C | -12% | -9% | -19% | i | -9% | -9%
C=CCN=C1N[C@@H](c2ccc(Br)cc2)C(C(=O)OC)=C(C)N1Cc1ccccc1 | ? | ? | -96% | . | . | 13µM*
Cc1cccc(C)c1-n1nnnc1C(c1cc2ccccc2o1)N1CCN(C/C=C/c2ccccc2)CC1 (centres undefined) | 23µM* | ? | -30% | ? | -5% | 18µM*
CCOc1cccc2cc(-c3nc(-c4ccccc4C)no3)c(=O)oc12 | ? | 1% | 0% | . | . | -14%
O=C1[C@H](Cc2ccccc2)NCC=CC[C@@H](c2ccco2)N1Cc1ccccc1 | ? | -1% | 0% | i | -12% | ?
Cc1ccn2c(Nc3c(C)cccc3C)c(-c3ccsc3)nc2c1 | 23µM* | ? | -40% | i | -4% | 21µM*
COc1ccc(C(=O)N2CCC[C@@]3(CCN(Cc4nccs4)C3)C2)cc1 | -14% | . | . | . | . | -29%
O=C(Cc1cccc2ccccc12)NCCc1ccccc1 | 1% | 2% | 2% | i | 6% | -5%
COc1ccc2c(Sc3ccc(Cl)cc3)c(C(=O)N3CCC(C)CC3)[nH]c2c1 | ? | 11µM* | -95% | ? | ? | -23%
CC(=O)c1cccc(-c2ccnc3c2CC(C(=O)NCc2ccncc2)O3)c1 (centres undefined) | ? | 23% | -10% | i | 8% | ?
SMILES | DT40 TDP1 no CPT | TGFb SMAD3 inh | HepG2 tox | ATXN viability | ATXN2 expr inh | DT40 TDP1 CPT
Cc1ccc(-n2c(-c3ccccc3)c[n+]3c2CCc2ccccc2-3)c(C)c1 | 0.037µM* | ? | -26% | i | ? | 0.21µM*
CC(C)CN(CC(C)C)C(=O)CCCC(=O)N(CC(C)C)CC(C)C | 16µM* | -3% | -5% | i | -8% | ?
CCOC(=O)CCNC(C(=O)OCC)c1ccccc1 (centres undefined) | -21% | 10% | -28% | i | 2% | -1%
Cn1c(=O)c2[nH]c(C3CC4CCC3C4)nc2n(C)c1=O (centres undefined) | -19% | -19% | -7% | i | 2% | -21%
Cc1sc2ncnc(NCC(C)(C)N3CCOCC3)c2c1C | 1.5µM* | ? | -28% | i | -12% | 2.1µM*
COC(=O)[C@@]12CCCCN1[C@H](c1ccc(-c3ccc(C(C)=O)cc3)cc1)[C@@H]1C(=O)N(C)C(=O)[C@@H]12 | 23µM* | 26% | 6% | ? | 0% | 15µM*
COc1ccccc1Cn1c(SCC(N)=O)nc2c(oc3ccccc32)c1=O | 0% | 0% | 1% | i | -6% | ?
COc1ccc2nc(C)cc(SCC(=O)N/N=C/c3cccc4ccccc34)c2c1 | 13µM* | -1% | -12% | . | ? | 7.1µM*
CCCCc1ccc(Nc2nc(CCC)cc(=O)[nH]2)cc1 | 16µM* | ? | -33% | . | ? | ?
COC(=O)C1=C(N)Oc2cc(N(C)C)ccc2C1c1ccccc1OC (centres undefined) | 4.6µM* | -23% | -20% | i | -23% | 4.6µM*
